# Reference: the supplement of paper PMC3334620
# The full ranking holds about 33,000 sequences; the median of “E-score (-0.5 to 0.5)” is about -0.0014, and the highest 2% start at about 0.25. Shown is part of a subset that was picked to be rich in the highest values.
# Target: T1, Cad1 (UniProt P24813)
# T1 sequence: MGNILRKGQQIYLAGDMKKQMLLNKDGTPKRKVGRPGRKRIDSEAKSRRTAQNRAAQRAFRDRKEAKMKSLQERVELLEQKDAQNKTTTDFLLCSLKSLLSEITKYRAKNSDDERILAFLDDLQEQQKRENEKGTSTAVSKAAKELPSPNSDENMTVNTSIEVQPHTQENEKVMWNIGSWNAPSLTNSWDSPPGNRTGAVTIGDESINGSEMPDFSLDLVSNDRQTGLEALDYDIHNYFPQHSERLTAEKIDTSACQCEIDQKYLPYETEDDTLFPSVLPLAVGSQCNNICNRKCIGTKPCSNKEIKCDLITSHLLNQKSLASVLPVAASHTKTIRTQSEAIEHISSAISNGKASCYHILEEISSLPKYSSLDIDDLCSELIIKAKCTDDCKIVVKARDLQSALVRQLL
# Experiment: PBM E-score (8-mer binding enrichment) (E-score (-0.5 to 0.5)); higher = stronger / more preferred TF binding
# Conditions: protein concentration: 100 nM; construct: GST-full length
# Summary of the method: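 Yeast transcription factors, full-length or as DNA-binding domains, were expressed with a GST tag using PURExpress in vitro transcription/translation. At about 100-200 nM they were applied to universal all-10-mer Agilent arrays, double-stranded by primer extension on fresh or once-stripped slides. Fluorescent anti-GST detected bound protein, and masliner normalised the scans. E-scores for ungapped eight-base words, pooled with reverse complements, came from the Universal PBM Analysis Suite.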
row,Sequence,PBM E-score
1,ACAAGAAT,0.00675
2,TGGAGAAA,-0.151
3,GAACGTTC,-0.0713
4,AAACATAT,0.25
5,ATATCAGG,0.00611
6,GGAGCACC,-0.0566
7,GCTTATTA,0.369
8,ATGAAAAT,0.0649
9,CAATTTCA,0.0182
10,ACTTTGGC,-0.0521
11,TTGCGCAA,0.258
12,ATTAGTGA,0.14
13,AAATAGTG,0.258
14,ACTCGTAT,0.0214
15,ACCTAATC,0.259
16,AGTAGATC,-0.191
17,CTTCGTAA,0.0607
18,ACCAACGT,0.0535
19,CTTATACC,0.0668
20,GGTTACTA,0.0723
21,AATTATAT,0.29
22,CTCATGGC,-0.0384
23,CGCGCACA,0.257
24,AATTTGTA,0.196

row,Sequence,PBM E-score
1,GGCCTTGA,0.0013
2,CGACCGAG,-0.0641
3,ATTGTCAC,0.0726
4,TATACCAA,0.0311
5,AGCGTACG,0.00701
6,ACAATTAT,0.267
7,GATACACA,0.0908
8,CATTACAC,0.0518
9,CCGAACAA,0.107
10,ATCAACCC,0.0896
11,GTATAAGA,-0.0708
12,CATATTCG,0.129
13,GTTTATGA,0.142
14,GATAATGA,0.167
15,ACAGAAAC,0.116
16,CCGAAGAA,0.00754
17,AGGATAGA,-0.0415
18,CAAATTAA,0.207
19,AGTTCATA,0.101
20,GCTTACCA,0.255
21,CAATTTTA,0.27
22,TTCGACAA,0.0549
23,AAAGAACA,0.0562
24,AATTTTCC,0.26

row,Sequence,PBM E-score
1,AGCGCGCG,0.311
2,ATTATATG,0.211
3,ACACCAAG,-0.0199
4,AGTCAGGG,-0.148
5,CAGCGGCA,-0.0412
6,CGAAAAGC,-0.143
7,ACGCGCTA,0.109
8,GAAGATTA,0.181
9,GGCAACCC,-0.174
10,AGCTATCA,0.118
11,GGGGATGA,-0.094
12,AATTTAAG,0.0522
13,ATGTGGCC,-0.0491
14,CCTCGAAC,-0.0906
15,ACGGAACA,0.0866
16,GATTCCTA,0.0143
17,GTTCGGAA,0.174
18,ACACGAAT,0.0874
19,GACAAAGC,0.06
20,CAATATTC,0.0508
21,CCTCAATC,0.0973
22,GCTCAGAC,-0.0381
23,GTGTGACA,0.0138
24,ATCTTTCC,0.0734

row,Sequence,PBM E-score
1,AATCGGAA,0.211
2,CAGGATCA,-0.0245
3,AGTAAGCA,0.241
4,AGATACAA,0.256
5,CTAGTTGC,0.0214
6,CGTGATTA,0.303
7,AAATATAA,0.247
8,TGTACCAA,-0.0377
9,CCTAGTCA,-0.0765
10,CTCGTAAC,0.112
11,ATCCGTTA,0.303
12,ACGTAAGT,-0.102
13,ATATAATC,0.0826
14,GCCCATAC,-0.1
15,GATTAATA,0.354
16,ACGGTGAC,-0.102
17,AGGTGCAA,-0.0504
18,CTTCATGA,0.207
19,CGTCAAGC,-0.0629
20,CAATTTTC,0.125
21,ACAAAGTG,0.0733
22,ACACAGCA,0.076
23,AGATTACT,0.184
24,AAATTACA,0.191

row,Sequence,PBM E-score
1,TCCAAGAA,-0.0134
2,ATGGCCAG,0.273
3,CTGGAATC,-0.0416
4,GTACGCAA,0.0953
5,AGAGCTTC,-0.181
6,CCTAATAG,-0.0644
7,CGCATGCC,0.252
8,AGCGATGG,-0.0366
9,CTCGCTGA,0.0202
10,CTACTACA,0.196
11,AATTATAA,0.276
12,GATTATAA,0.29
13,GGAGCGTA,0.0102
14,ATTCGTAA,0.26
15,ATTGGTCC,0.0438
16,ACCGTCTC,0.138
17,CAGTATCA,0.0166
18,GCAATACA,0.291
19,CACGCTGA,0.143
20,GAGACGTA,-0.0175
21,ATTTTTAG,0.0211
22,CAAGGGAC,-0.0828
23,AGATGAAA,0.02
24,CTTGGCTC,-0.149

row,Sequence,PBM E-score
1,ATAAATAC,0.252
2,CTCTATAC,0.0205
3,CCAATTAG,0.223
4,CAGATCGC,-0.038
5,GTATCTGA,0.0184
6,TCCTGACA,0.125
7,ACTATATA,0.251
8,GGCTTACA,0.229
9,CTTATAAC,0.177
10,AGCTATTC,-0.215
11,ATTAATAC,0.199
12,ACTACTAA,0.158
13,CCTGCCCA,-0.0659
14,CTGCTGAC,0.275
15,AAAAAATT,0.12
16,AAGAGCCA,0.0145
17,GGCGACCC,-0.332
18,CTGTCACA,0.0656
19,AACTTGAC,0.0523
20,ATAAGGGG,-0.0559
21,CTAGCCCC,-0.0928
22,CTCAACGA,-0.0873
23,TGTTGGAA,0.192
24,CATGCATG,0.252

row,Sequence,PBM E-score
1,ATCGATTA,0.275
2,ATAAGAAT,0.284
3,GTGCTCTA,-0.119
4,CGGCTCCA,-0.0781
5,CCTCTGCG,-0.147
6,AGCGAAAT,-0.184
7,ACTAGGAT,-0.0418
8,TAGAGGCA,-0.166
9,GCACCAAA,-0.0001
10,ACTAAAAA,0.107
11,CTTATAAG,-0.047
12,GTGATTAA,0.228
13,CGTAAACA,0.256
14,AGTTATAA,-0.037
15,TCGCGTAA,0.19
16,ACCACTAT,0.0199
17,CTTAACTA,0.283
18,AAAGATAG,0.00786
19,AAGTCGAA,-0.0588
20,GCACGTGA,0.0273
21,TGACCGCA,0.0752
22,GATCAAGC,-0.0801
23,ACCCGCAC,0.0284
24,ATAATCAT,0.252

row,Sequence,PBM E-score
1,CAGAGGGC,-0.213
2,CCCTAGGC,-0.079
3,CTGATTAC,0.334
4,AGTATTAG,0.299
5,CGCGCTAC,0.26
6,CATCGATA,0.149
7,TAAAAGAA,0.0891
8,AAGAAGCG,-0.184
9,AATCGGAT,0.283
10,CTCGGGCA,0.0974
11,GTCGGTAA,-0.116
12,CACGGAAG,-0.00842
13,ATAAACAA,0.261
14,CAAAGTAA,-0.00082
15,GGAGCAAC,-0.0625
16,CATTAGTC,0.217
17,ACATTTAA,0.253
18,CCTTACGA,0.00401
19,CATCTCCA,0.09
20,AGATACAG,0.0445
